# Records with an inconclusive call do not appear. Calls of active or inactive are those of the source. The call rests on the fitted dose curve; in most records, active means well fitted curve in the direction sought with a large enough effect in the signal ratio, with a control signal flat (not every such curve was filed as active); inconclusive means small, poorly fitted or top-dose-only effect, or effect the other way, or a change in a side signal; inactive means no such curve, though single readings can be large or run the other way; the % refers to the signal ratio.
# Biological target: Estrogen receptor (Homo sapiens) (UniProt P03372)
# Test: qHTS assay for small molecule antagonists of estrogen receptor alpha signaling (AID 588513)
# Conditions: ER-alpha-UAS-bla HEK293, beta-lactamase ratio, antagonist mode; series mostly up to 76.9 µM
# From the text: NIH Chemical Genomics Center [NCGC]
# U.S. Environmental Protection Agency [EPA]
# National Institutes of Environmental Health Sciences [NIEHS]
# National Toxicology Program [NTP]
# Estrogen receptor alpha (ER-alpha) is an important member of nuclear hormone receptors. ER-alpha plays important role in breast cancer as well as in other women's health issues. The majority of breast cancers is estrogen receptor (ER) positive and depends on estrogen for growth. There is also growing concern for some of environmental chemicals which may contribute the increasing the incidence of breast cancer. Therefore, it is important to understand the effect of environmental chemicals in ER-alpha signaling pathway.
# NCGC Assay Protocol Summary
# Using a beta-lactamase reporter-gene under control of the ER response element, a cell-based assay [ER-alpha-UAS-bla GripTiteTM cell-Based Assay from Invitrogen] was used to measure ER-alpha signaling pathway in antagonist mode. ER-alpha-UAS-bla-GripTite HEK 293 cells were used with assay medium containing 2% charcoal/dextran treated FBS, 0.1 mM NEAA and 1 mM sodium pyruvate. Cells were cultured in this assay medium overnight in the flasks before the assay. The assay was performed in clear bottom black Greiner 1536-well plates. 17-beta-estradiol was used as a positive control in the screen. Library compounds were measured for their ability to inhibit the reporter gene activity. Compounds were screened in a titration series in 1536-well format. […] Data was normalized relative to 17-beta-estradiol control (0.5nM, 100%), and DMSO only wells (basal, 0%). Concentration-response titration points for each compound were fitted to the Hill equation yielding concentrations of half-maximal inhibition (IC50) and maximal response (efficacy) values.
# qHTS protocol for ER-alpha beta-lactamase assay in antagonist mode
# [Step] [Parameter] [Value] [Description]
# 1. Reagent; 5 uL; 5000 cells/well
# 2. Incubation; 37 C for 4 hrs
# - Dose response, Start 38uM, 1:2 dilutions with duplicates
# - Two columns with 38 and 19uM (final) concentration.
# 5. Agonist (Stimulator); 1uL; 17-beta-estradiol at 0.5nM (final) concentration
# 6. Incubation; 37 C for 18 hrs
# 7. Detection reagent; 1 uL of CCF4-dye
# 8. Incubation; RT for 2 hrs
# 9. Detection; Fluorescence; Envision plate reader or Acumen plate reader
# Estrogen receptor (Homo sapiens), sequence (P03372 whole entry, looked up): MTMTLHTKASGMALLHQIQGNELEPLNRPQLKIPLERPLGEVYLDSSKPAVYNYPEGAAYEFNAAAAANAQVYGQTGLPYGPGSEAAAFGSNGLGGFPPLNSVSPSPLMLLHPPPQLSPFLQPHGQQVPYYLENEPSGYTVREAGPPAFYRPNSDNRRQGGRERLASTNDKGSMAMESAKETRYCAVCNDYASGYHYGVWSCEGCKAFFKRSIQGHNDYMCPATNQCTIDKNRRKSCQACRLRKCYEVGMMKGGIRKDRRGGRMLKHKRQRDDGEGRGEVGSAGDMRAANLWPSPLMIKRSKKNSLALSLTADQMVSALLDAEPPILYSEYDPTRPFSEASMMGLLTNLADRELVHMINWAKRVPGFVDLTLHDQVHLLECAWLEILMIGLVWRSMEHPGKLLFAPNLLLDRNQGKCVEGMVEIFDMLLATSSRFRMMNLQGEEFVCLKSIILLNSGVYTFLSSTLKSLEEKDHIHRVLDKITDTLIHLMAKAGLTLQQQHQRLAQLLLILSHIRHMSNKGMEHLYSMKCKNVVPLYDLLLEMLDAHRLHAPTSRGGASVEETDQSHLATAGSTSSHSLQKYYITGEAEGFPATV
row,SMILES,outcome
1,C/C(C=O)=C/c1ccccc1,inactive
2,CNc1ccc([N+](=O)[O-])cc1,inactive
3,OC/C(Br)=C(\Br)CO,inactive
4,CC(C)=C1CCC(C)CC1=O (stereo not given),inactive
5,Cc1cc(C)cc([N+](=O)[O-])c1,inactive
6,CC(=O)c1ccccc1[N+](=O)[O-],inactive
7,Nc1cccc(O)c1,inactive
8,O=C1CCCCC1,inactive
9,CCNc1cc(O)ccc1C,inactive
10,O=Nc1ccc(NO)cc1,inactive
11,Nc1ccc(F)cc1F,inactive
12,Nc1cc(Cl)c([N+](=O)[O-])cc1O,inactive
13,C=C(C)C(=O)OCC(C)O (stereo not given),inactive
14,CC(C)(C)c1ccc(OCC2CO2)cc1 (stereo not given),inactive
15,NC(=O)NC(N)=O,inactive
16,COc1cccc2sc(N)nc12,inactive
17,CCN(Cc1ccccc1)c1ccccc1,inactive
18,CCOc1ccc(NC(C)=O)cc1N,inactive
19,C=Cc1ccccc1C=C,inactive
20,CC(=O)Nc1ccc(C)cc1,inactive

row,SMILES,outcome
1,CCc1ccccc1O,inactive
2,O=[N+]([O-])c1ccc(CCO)cc1,inactive
3,Cc1cc(C)c(N)cc1C,inactive
4,O=C1C=CCCC1,inactive
5,CCC(C)(C)C,inactive
6,Cc1nc2ccc(Cl)cc2[nH]1,inactive
7,CCOC(=O)OCC,inactive
8,C=C(C)C(=O)OCCCCCCCCCC,inactive
9,CC(C)N(C)C,inactive
10,O=C1OC(=O)c2cc([N+](=O)[O-])ccc21,inactive
11,C1CCC2OC2C1 (stereo not given),inactive
12,Cc1ccc(C)c(N)c1,inactive
13,FB(F)F,inactive
14,O=c1[nH][nH]c(=O)c2cc([N+](=O)[O-])ccc12,inactive
15,Cc1ccccc1C#N,inactive
16,CC(N)CN (stereo not given),inactive
17,C1COC1,inactive
18,O=C(O)c1ccc(Cl)c(Cl)c1,inactive
19,Nc1cccc(S(=O)(=O)O)c1,inactive
20,O=C(O)c1cc(Cl)cc(Cl)c1,inactive
